# Assay results as given in the supplement of paper PMC11219838.
# Values without a mark were called inactive.
# Test system: Caenorhabditis elegans dauer (daf-2(e1370))
# Assay: proportion of mobile C. elegans dauer larvae relative to DMSO control (fraction of DMSO control); higher = more viable, less nematicidal, active = 0.63 or less; extreme values may be limits of the assay
# Settings: 60 µM; 5 days; temperature: 20 °C
# Method: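 DODA library (846 commercial 1,3,4- and 1,2,4-oxadiazole compounds plus commercial nematicide controls) screened at a single dose of 60 µM (0.6% DMSO) in 96-well plates, two biological replicates. Read-outs: C. elegans N2 L1 survival/reproduction score at day 6, 20 °C (0: 0-10 worms, 1: 11-20, 2: 21-50, 3: >50, 4: overgrown/starved). C. elegans daf-2 dauer, D. dipsaci and M. hapla J2 mobility at day 5, 20 °C, and P. penetrans mobility at day 5, 20 °C, each relative to DMSO controls. M. hapla egg hatching at day 12, 25 °C, relative to the mean of 8 DMSO wells on the same plate.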
row,Structure (SMILES),proportion of mobile C. elegans dauer larvae
1,COc1ccc(-c2noc(COc3ccc(Cl)cc3C)n2)cc1,1
2,CCSc1nnc(-c2ccc(Cl)cc2)o1,0 (active)
3,COc1ccc(-c2noc(COc3ccc(C(C)(C)C)cc3Br)n2)cc1,1
4,Cc1cc(C)c(OCc2nc(-c3ccncc3)no2)c(C)c1,1
5,COc1ccccc1-c1nnc(SCC(=O)OCc2ccccc2)o1,1
6,CCOc1ccccc1-c1nnc(SCC(=O)NC(C)CC)o1 (stereo not given),1
7,COc1ccccc1-c1nc(-c2ccc(Cl)cc2)no1,1
8,Fc1ccc(OCc2nc(-c3ccccc3)no2)cc1,1
9,O=C(NC1CCCCC1)c1ccccc1-c1nc(-c2ccc(F)cc2)no1,1
10,COc1ccccc1NC(=O)CSc1nnc(-c2ccccc2)o1,1
11,O=C(Nc1ccc(-c2noc(-c3ccc(F)cc3)n2)cc1)c1ccc(Br)o1,1
12,Cc1ccccc1OCc1nc(-c2ccccc2)no1,1
13,Cc1cccc(OCc2nc(-c3ccccc3Cl)no2)c1,1
14,COc1cccc(-c2nnc(SCC(=O)Nc3ccccc3)o2)c1,1
15,CCCOc1ccc(-c2nc(-c3cccnc3)no2)cc1,1
16,CCOc1ccccc1-c1nc(-c2ccc(F)cc2)no1,1
17,Cc1ccccc1OCc1nc(-c2cccc(NC(=O)c3ccco3)c2)no1,1
18,O=C(CSc1nnc(-c2ccccc2)o1)Nc1cccc(Cl)c1,1
19,Fc1ccc(OCc2nc(-c3ccc(Cl)cc3)no2)cc1,1
20,COc1cccc(-c2noc(COc3ccc(Br)cc3)n2)c1,1

row,Structure (SMILES),proportion of mobile C. elegans dauer larvae
1,Clc1cccc(OCc2nc(-c3ccncc3)no2)c1,1
2,Cc1cc(OCc2nc(-c3ccncc3)no2)ccc1Br,1
3,Cc1ccccc1OCc1nc(-c2cccs2)no1,1
4,Fc1ccccc1-c1nc(-c2ccccc2)no1,1
5,COc1ccc(Cl)cc1-c1noc(COc2ccccc2)n1,1
6,COc1ccc(OC(C)c2nc(-c3cccnc3)no2)cc1 (stereo not given),1
7,CCCCc1ccc(-c2nc(-c3cccnc3)no2)cc1,1
8,N#Cc1ccc(CSc2nnc(-c3ccco3)o2)cc1,1
9,COc1ccc(-c2noc(COc3ccc4c(c3)CCCC4)n2)cc1,1
10,O=C(CSc1nnc(-c2ccc(Br)cc2)o1)NC1CCCC1,1
11,CCCC(=O)Nc1ccccc1-c1nc(-c2ccccn2)no1,1
12,Clc1ccc(-c2nc(C3CCCCC3)no2)cc1,1
13,Cc1ccc(OCc2nc(-c3ccncc3)no2)c(Br)c1,1
14,CCOc1ccccc1-c1nnc(SCC(=O)Nc2nccs2)o1,1
15,Cc1cnnn1-c1ccc(-c2nc(-c3ccc(Cl)cc3)no2)cc1,1
16,CC(C)Oc1ccc(-c2nc(-c3ccccn3)no2)cc1,0.0263 (active)
17,CCCCSc1nnc(-c2ccc(Br)cc2)o1,0.5 (active)
18,Cc1cc(OCc2nc(-c3cccnc3)no2)c(C)cc1Br,1
19,CCc1nnc(NC(=O)CSc2nnc(-c3ccc(Cl)cc3Cl)o2)s1,1
20,CCOc1cc(-c2nc(-c3ccc(C)nc3OC)no2)cc(OCC)c1OCC,1
